Assay outcomes as filed in PubChem BioAssay.
A selection: hits, their analogues and other compounds. The true share with any hit is near 0.5%.
EPAC2 ag: qHTS for Agonist of cAMP-regulated guanine nucleotide exchange factor 4 (EPAC2): primary screen. Rap guanine nucleotide exchange factor 4 (Homo sapiens), Q8WZA2. EPAC2 activation, biochemical qHTS; response scale: 100% = 6.5 mM cAMP response. Potency, µM (series often up to 154 µM), usual class: activators. 360,000 compounds, 0.079% hits. AID 720711, 2013; further: nearly all actives have a fitted effect of over 50% in size
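Exchange assay: 100 nM EPAC2 with 250 nM Rap1B-BODIPY-GDP and 50 uM GDP. Fluorescence (ex 480/em 540 nm) read every 5 min for 30 min at room temperature. Data normalized to 6.5 mM cAMP as agonist control.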
EPAC1 antag: qHTS for Antagonist of cAMP-regulated guanine nucleotide exchange factor 3 (EPAC1): primary screen; 360,000 compounds, 0.14% hits; EPAC1 GEF assay, Rap1b-BODIPY-GDP exchange fluorescence; Potency, µM (top dose mostly 115 µM), usual class: inhibitors; AID 720709, 2013; further: nearly all actives have a fitted effect of over 50% in size
Target sequence (O95398 whole entry, looked up): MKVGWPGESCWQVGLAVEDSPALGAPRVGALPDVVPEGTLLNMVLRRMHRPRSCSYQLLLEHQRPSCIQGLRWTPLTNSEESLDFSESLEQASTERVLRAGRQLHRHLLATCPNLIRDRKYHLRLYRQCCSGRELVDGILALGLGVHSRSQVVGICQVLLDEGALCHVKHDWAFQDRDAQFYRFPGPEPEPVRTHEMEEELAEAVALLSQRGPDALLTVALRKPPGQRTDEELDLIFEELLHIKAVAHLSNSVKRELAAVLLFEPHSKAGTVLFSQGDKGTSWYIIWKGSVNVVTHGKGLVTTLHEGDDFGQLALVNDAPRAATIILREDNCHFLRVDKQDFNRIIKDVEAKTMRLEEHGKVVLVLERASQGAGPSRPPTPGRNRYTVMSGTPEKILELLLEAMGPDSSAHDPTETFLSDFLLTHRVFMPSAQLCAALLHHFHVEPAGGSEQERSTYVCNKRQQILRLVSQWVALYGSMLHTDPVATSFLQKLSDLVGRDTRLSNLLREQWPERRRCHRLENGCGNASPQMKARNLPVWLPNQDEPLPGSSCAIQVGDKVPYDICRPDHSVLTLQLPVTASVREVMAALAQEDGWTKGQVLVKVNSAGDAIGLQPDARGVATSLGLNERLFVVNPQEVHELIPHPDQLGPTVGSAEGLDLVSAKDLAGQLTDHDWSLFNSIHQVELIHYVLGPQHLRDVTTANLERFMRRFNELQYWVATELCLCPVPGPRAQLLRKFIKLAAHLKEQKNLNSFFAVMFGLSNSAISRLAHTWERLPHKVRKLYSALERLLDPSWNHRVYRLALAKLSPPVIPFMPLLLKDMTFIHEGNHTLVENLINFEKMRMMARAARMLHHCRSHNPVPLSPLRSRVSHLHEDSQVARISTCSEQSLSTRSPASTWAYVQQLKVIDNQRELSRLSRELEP
EPAC1 ag: qHTS for Agonist of cAMP-regulated guanine nucleotide exchange factor 3 (EPAC1): primary screen; Rap guanine nucleotide exchange factor 3 (Homo sapiens), O95398; EPAC1 agonist qHTS, biochemical assay; response scale: 100% = response to 6.5 mM cAMP; Potency, µM (top dose mostly 154 µM), usual class: activators; 360,000 compounds, 0.073% hits; further: nearly all actives have a fitted effect of over 60% in size
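EPAC1 100 nM, Rap1B–BODIPY-GDP 250 nM, unlabeled GDP 50 uM; compound titration; 5 min RT; kinetic read ex480/em540 at 5-min intervals ×30 min; data normalized to 6.5 mM cAMP agonist control.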
EPAC2 antag: qHTS for Antagonist of cAMP-regulated guanine nucleotide exchange factor 2 (EPAC2): primary screen | 360,000 compounds, 0.18% hits | Potency, µM (titrated, usually from 114 µM), most hits filed as inhibitors | EPAC2 GEF exchange of Rap1B-BODIPY-GDP, fluorescence | Rap guanine nucleotide exchange factor 4 (Homo sapiens), Q8WZA2; further: nearly all actives have a fitted effect of over 45% in size
PTHR1 ag: qHTS for PTHR1 Agonists: Primary Screen; HEK293 GP2 PTHR1 cells, GloSensor cAMP luminescence, 1 h; Potency, µM (doses to about 115 µM), actives largely listed as activators; 410,000 compounds, 0.075% hits; AID 743266, 2014; further: nearly all actives have a fitted effect of over 55% in size
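HEK-293-derived GP2 cells expressing PTHR1 and a GloSensor cAMP reporter, 3,000/well, plated overnight, given luciferin plus IBMX (each 0.5 mM as added) for 1 h at 37 °C, then compound for 1 h at 37 °C. Luminescence was read after 15 min at room temperature.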
TSHR antag: Antagonists of the Thyroid Stimulating Hormone Receptor: HTS campaign; AID 504810, 2011; 330,000 compounds, 0.2% hits; activity change, negative = inhibition, % at 11.5 µM; TSHR-expressing cells, TSH-stimulated cAMP HTRF, 2 h; hits give low values;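 active means activity change below a set negative limit, meaning inhibition stronger than a set level, cut at about -70% in these data; inconclusive means activity change between two set negative limits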
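TSHR-expressing cells were treated with compounds, then stimulated with TSH at EC80 (4nM final) for 2 hours at 37 deg C. Cellular cAMP was measured by HTRF competition between lysate cAMP and cAMP-d2 for a cryptate-labelled anti-cAMP antibody.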
Of the large screens only hits and unclear results are named; the others gave an inactive call; ! = not confirmed by another sample. Unless noted, the call rests on the fitted dose curve; in most records, active means well fitted curve in the direction sought with a large enough effect; inconclusive means small, poorly fitted or top-dose-only effect, or another doubt; inactive means no such curve, though single readings can be large; an effect the other way counts as inactive or inconclusive.

C[C@]12CC[C@@H]3c4ccc(OS(=O)(=O)O)cc4CC[C@H]3[C@@H]1CCC2=O	EPAC1 antag 22µM!
N#C/C(=C\c1ccc(Oc2ccc(C(F)(F)F)cc2[N+](=O)[O-])cc1)c1nc2ccccc2[nH]1	TSHR antag -70.9
O=C1NC[C@H](CCCCN2C[C@H](Cc3ccc(O)cc3)N(Cc3ccccc3)C(=O)C2=O)N(CCc2ccccc2)C1=O	none (no result: TSHR antag)
Cc1ccc(CCNC(=O)c2cc3c(=O)oc4ccccc4c3s2)cc1	none (no result: EPAC2 ag, EPAC1 antag, EPAC1 ag, EPAC2 antag, TSHR antag)
O=C1S/C(=C\C=C\c2ccco2)C(=O)N1c1ccccc1	EPAC1 antag 89.1µM
COc1ccc(N=C2S/C(=C\c3ccc(OC(C)C(=O)O)c(OC)c3)C(=O)N2CCc2c[nH]c3ccccc23)cc1 (stereo not drawn)	none
Cc1ccc(O)c(C(=O)c2cc(C#N)c(=O)n(-c3nccs3)c2)c1	EPAC2 ag 112µM, EPAC1 ag 40µM
CCCCn1c(N)c(N(CCC(C)C)C(=O)C2CC(=O)N(CCc3ccc(OC)c(OC)c3)C2)c(=O)[nH]c1=O (stereo not drawn)	none
Cc1cc2c(C)nc(N/N=C/c3ccc(F)cc3)nc2o1	EPAC1 antag 39.8µM
CCn1nc([N+](=O)[O-])c(C(C#N)c2nc3ccccc3n2C)c(Cl)c1=O (stereo not drawn)	none
O=c1c(/C=C(\O)c2ccccc2)nc2ccccc2n1-c1ccccc1	EPAC2 ag 100µM, EPAC1 ag 100µM
COc1cc2ccccc2cc1C(=O)NC(=S)Nc1cccc(C(=O)O)c1	EPAC1 antag 45µM, EPAC1 ag inconclusive
CC(C)CC1C(=O)N(Cc2cn(CCC3OCCO3)nn2)CCS(=O)(=O)N1Cc1ccc(-c2ccc(F)cc2)cc1 (stereo not drawn)	EPAC2 antag 12.6µM (no result: TSHR antag)
CCOc1ccc(-c2nnc(SCC(=O)Nc3cc(F)ccc3F)o2)cc1	none (no result: EPAC2 ag, EPAC1 antag, EPAC1 ag, EPAC2 antag, TSHR antag)
Cc1nc2ccc(NC(=O)c3ccc(Cl)c([N+](=O)[O-])c3)cc2s1	none
CCN(CC)c1ccc2cc(-c3nc(-c4ccc(Cl)cc4Cl)cs3)c(=O)oc2c1	none (no result: EPAC2 ag, EPAC1 antag, EPAC1 ag, EPAC2 antag, TSHR antag)
NC(=S)N=Nc1c(O)[nH]c2ccc(F)cc12	none
Cc1ccc(SCc2cc(=O)c3c(=O)n(-c4ccccc4)[nH]c3[nH]2)cc1	EPAC1 antag 79.4µM
Cc1ccc(C)c(-n2c3nc(=O)[nH]c(=O)c-3cc3cc([N+](=O)[O-])ccc32)c1	EPAC1 antag 56.2µM
COc1cccc(NC(=S)NCCC(c2ccccc2)c2ccccc2)c1	none
COc1ccc(OC)c2c1C(=O)c1ccccc1C2=O	EPAC2 ag 89.1µM, EPAC1 ag 89.1µM
Cc1nc2ccccc2n1-c1ccccc1	none
Cc1cc(Nc2cccc(C(=O)O)c2)n2ncnc2n1	none
C#CCOCCOCCOCCNc1nc(N2CCN(C(=O)CCCCCCCCCCNC(=O)Cn3cc(C[C@@H](C)O)nn3)CC2)nc(N2CCN(C(=O)CCCCCCCCCCNC(=O)[C@H](CCCCN)n3cc(C[C@@H](C)CC)nn3)CC2)n1	PTHR1 ag 18µM
O=C1c2ccccc2S(=O)(=O)c2cc(N3CCC(C(=O)N4CCCCC4)CC3)ccc21	EPAC2 ag 25µM, EPAC1 ag 79µM (no result: TSHR antag)
CCCCN1C(=O)C(CC(=O)NCc2ccco2)CC(C(=O)N(C)C)=C1C (stereo not drawn)	none (no result: TSHR antag)
CCOC(=O)c1nncc(-c2ccccc2)n1	none
COc1cc(/C=C2\SC(=S)N(NS(=O)(=O)c3ccc(C)cc3)C2=O)cc(OC)c1OC	EPAC1 antag 79µM, EPAC2 antag 50µM
CCC(=O)NC1=C(Cl)C(=O)C(NC(=O)CC)=C(Cl)C1=O	EPAC1 antag inconclusive, TSHR antag -86
Cc1nc2ccc(S(=O)(=O)CCC(=O)Nc3ccc(F)cc3C)cc2s1	none (no result: EPAC2 ag, EPAC1 antag, EPAC1 ag, EPAC2 antag, TSHR antag)
